Results published in PubChem BioAssay AID1159580 (chemical genetic matrix, 2015).
About 2,000 (36%) of roughly 5,500 compounds were called active. Roughly 18% stayed inconclusive and do not appear here. This is one part of the list. A number with no mark means an inactive call. Rule as the data show it: active = normalized growth mostly below about 0.91 (no sharp cut-off); inconclusive = no clear call, values can overlap the other calls; inactive = mostly above about 0.92.

Assay: chemical genetic growth profiling, strain panel (AID 1159580);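 also: tested at 20 µM; growth read once vehicle control cultures reached saturation at 30 °C; 1 = growth at the plate median or of vehicle wells; lower values mean less growth of the strain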
Details: growth OD

SMILES: COc1ccc2cc1Oc1ccc(cc1)C[C@H]1c3cc(c(OC)cc3CCN1C)Oc1c(OC)c(OC)cc3c1[C@H](C2)N(C)CC3
- normalized growth (S. cerevisiae deletion strains, locus YKL009W, strain mrt4, active compounds read low): 1.02
- normalized growth (S. cerevisiae deletion strains, locus YKL068W, active compounds read low): 1.01
- normalized growth (S. cerevisiae deletion strains, locus YKL085W, strain MDH1 (second series), active compounds read low): 1.01
- normalized growth (S. cerevisiae deletion strains, locus YKL085W, strain MDH1, active compounds read low): 1.01
- normalized growth (S. cerevisiae deletion strains, locus YKL160W, strain elf1, active compounds read low): 0.99
- normalized growth (S. cerevisiae deletion strains, locus YKL190W, strain CNB1, active compounds read low): 1.01
- normalized growth (S. cerevisiae deletion strains, locus YKR001C, strain vps1, active compounds read low): 0.973
- normalized growth (S. cerevisiae deletion strains, locus YKR026C, strain gcn3, active compounds read low): 1
- normalized growth (S. cerevisiae deletion strains, locus YKR091W, strain srl3, active compounds read low): 1
- normalized growth (S. cerevisiae deletion strains, locus YLL001W, strain dnm1, active compounds read low): 0.986
- normalized growth (S. cerevisiae deletion strains, locus YLL026W, active compounds read low): 1
- normalized growth (S. cerevisiae deletion strains, locus YLL041C, strain sdh2, active compounds read low): 1
- normalized growth (S. cerevisiae deletion strains, locus YLR027C, strain aat2, active compounds read low): 1.01
- normalized growth (S. cerevisiae deletion strains, locus YLR039C, strain RIC1, active compounds read low): 0.94
- normalized growth (S. cerevisiae deletion strains, locus YLR058C, strain SHM2, active compounds read low): 1.01
- normalized growth (S. cerevisiae deletion strains, locus YLR102C, strain apc9, active compounds read low): 1.01
- normalized growth (S. cerevisiae deletion strains, locus YLR113W, strain HOG1, active compounds read low): 1.07
- normalized growth (S. cerevisiae deletion strains, locus YLR221C, strain rsa3, active compounds read low): 1.01
- normalized growth (S. cerevisiae deletion strains, locus YLR258W, strain gsy2, active compounds read low): 1.01
- normalized growth (S. cerevisiae deletion strains, locus YLR262C, strain YPT6 (second series), active compounds read low): 0.975
- normalized growth (S. cerevisiae deletion strains, locus YLR262C, strain YPT6, active compounds read low): 0.993
- normalized growth (S. cerevisiae deletion strains, locus YLR268W, strain sec22, active compounds read low): 1.01
- normalized growth (S. cerevisiae deletion strains, locus YLR320W, strain mms22, active compounds read low): 0.987
- normalized growth (S. cerevisiae deletion strains, locus YLR330W, strain CHS5, active compounds read low): 1.02
- normalized growth (S. cerevisiae deletion strains, locus YLR342W, strain FKS1 (second series), active compounds read low): 0.885
- normalized growth (S. cerevisiae deletion strains, locus YLR342W, strain FKS1, active compounds read low): 1.01
- normalized growth (S. cerevisiae deletion strains, locus YLR357W, strain rsc2, active compounds read low): 0.977
- normalized growth (S. cerevisiae deletion strains, locus YLR370C, strain arc18, active compounds read low): 0.914
- normalized growth (S. cerevisiae deletion strains, locus YLR371W, strain rom2, active compounds read low): 1.01
- normalized growth (S. cerevisiae deletion strains, locus YLR384C, strain iki3, active compounds read low): 1.01
- normalized growth (S. cerevisiae deletion strains, locus YLR418C, strain cdc73, active compounds read low): 0.96
- normalized growth (S. cerevisiae deletion strains, locus YML016C, strain PPZ1, active compounds read low): 1
- normalized growth (S. cerevisiae deletion strains, locus YML032C, strain rad52, active compounds read low): 1.01
- normalized growth (S. cerevisiae deletion strains, locus YML120C, strain ndi1, active compounds read low): 1.02
- normalized growth (S. cerevisiae deletion strains, locus YML124C, strain tub3, active compounds read low): 1.02
- normalized growth (S. cerevisiae deletion strains, locus YMR058W, strain fet3, active compounds read low): 1
- normalized growth (S. cerevisiae deletion strains, locus YMR078C, strain ctf18, active compounds read low): 1.02
- normalized growth (S. cerevisiae deletion strains, locus YMR125W, strain sto1, active compounds read low): 0.992
- normalized growth (S. cerevisiae deletion strains, locus YMR129W, active compounds read low): 1.02
- normalized growth (S. cerevisiae deletion strains, locus YMR205C, strain PFK2, active compounds read low): 0.963
- normalized growth (S. cerevisiae deletion strains, locus YMR223W, strain ubp8, active compounds read low): 0.986
- normalized growth (S. cerevisiae deletion strains, locus YMR231W, strain pep5, active compounds read low): 1.01
- normalized growth (S. cerevisiae deletion strains, locus YMR263W, strain SAP30, active compounds read low): 1
- normalized growth (S. cerevisiae deletion strains, locus YMR307W, strain GAS1, active compounds read low): 0.966
- normalized growth (S. cerevisiae deletion strains, locus YNL067W, strain RPL9B, active compounds read low): 1.01
- normalized growth (S. cerevisiae deletion strains, locus YNL071W, strain lat1, active compounds read low): 0.998
- normalized growth (S. cerevisiae deletion strains, locus YNL128W, strain TEP1, active compounds read low): 1.01
- normalized growth (S. cerevisiae deletion strains, locus YNL153C, strain GIM3, active compounds read low): 0.995
- normalized growth (S. cerevisiae deletion strains, locus YNL183C, strain NPR1, active compounds read low): 0.999
- normalized growth (S. cerevisiae deletion strains, locus YNL209W, strain ssb2, active compounds read low): 0.995
- normalized growth (S. cerevisiae deletion strains, locus YNL233W, strain BNI4, active compounds read low): 0.995
- normalized growth (S. cerevisiae deletion strains, locus YNL248C, strain rpa49, active compounds read low): 1.01
- normalized growth (S. cerevisiae deletion strains, locus YNL250W, strain rad50, active compounds read low): 1.02
- normalized growth (S. cerevisiae deletion strains, locus YNL271C, strain bni1, active compounds read low): 1.01
- normalized growth (S. cerevisiae deletion strains, locus YNL298W, strain CLA4, active compounds read low): 1.01
- normalized growth (S. cerevisiae deletion strains, locus YNL307C, strain MCK1, active compounds read low): 0.902 (active)
- normalized growth (S. cerevisiae deletion strains, locus YNL322C, strain KRE1 (second series), active compounds read low): 1.01
- normalized growth (S. cerevisiae deletion strains, locus YNL322C, strain KRE1, active compounds read low): 1.02
- normalized growth (S. cerevisiae deletion strains, locus YNR049C, strain mso1, active compounds read low): 0.991
- normalized growth (S. cerevisiae deletion strains, locus YNR052C, strain pop2, active compounds read low): 0.968
- normalized growth (S. cerevisiae deletion strains, locus YOL006C, strain TOP1, active compounds read low): 0.632
- normalized growth (S. cerevisiae deletion strains, locus YOL012C, strain htz1): 0.904
- normalized growth (S. cerevisiae deletion strains, locus YOL147C, strain pex11, active compounds read low): 1.01
- normalized growth (S. cerevisiae deletion strains, locus YOR001W, strain rrp6, active compounds read low): 1
- normalized growth (S. cerevisiae deletion strains, locus YOR061W, strain CKA2, active compounds read low): 0.993
- normalized growth (S. cerevisiae deletion strains, locus YOR069W, strain VPS5, active compounds read low): 1.01
- normalized growth (S. cerevisiae deletion strains, locus YOR070C, strain gyp1, active compounds read low): 1
- normalized growth (S. cerevisiae deletion strains, locus YOR080W, strain dia2, active compounds read low): 0.995
- normalized growth (S. cerevisiae deletion strains, locus YOR083W, strain WHI5, active compounds read low): 0.968
- normalized growth (S. cerevisiae deletion strains, locus YOR106W, strain vam3, active compounds read low): 0.961
- normalized growth (S. cerevisiae deletion strains, locus YOR136W, strain idh2, active compounds read low): 0.999
- normalized growth (S. cerevisiae deletion strains, locus YOR144C, strain elg1, active compounds read low): 1.01
- normalized growth (S. cerevisiae deletion strains, locus YOR184W, strain ser1, active compounds read low): 1.02
- normalized growth (S. cerevisiae deletion strains, locus YOR231W, strain MKK1, active compounds read low): 0.974
- normalized growth (S. cerevisiae deletion strains, locus YOR265W, strain rbl2, active compounds read low): 0.984
- normalized growth (S. cerevisiae deletion strains, locus YOR270C, strain vph1, active compounds read low): 0.723 (active)
- normalized growth (S. cerevisiae deletion strains, locus YOR290C, strain snf2, active compounds read low): 0.937
- normalized growth (S. cerevisiae deletion strains, locus YOR316C, strain cot1, active compounds read low): 1.01
- normalized growth (S. cerevisiae deletion strains, locus YPL051W, strain arl3, active compounds read low): 0.982
- normalized growth (S. cerevisiae deletion strains, locus YPL055C, strain LGE1, active compounds read low): 0.975
- normalized growth (S. cerevisiae deletion strains, locus YPL078C, strain atp4, active compounds read low): 0.974
- normalized growth (S. cerevisiae deletion strains, locus YPL106C, strain sse1, active compounds read low): 0.984
- normalized growth (S. cerevisiae deletion strains, locus YPL240C, strain hsp82, active compounds read low): 1.01
- normalized growth (S. cerevisiae deletion strains, locus YPL241C, strain CIN2, active compounds read low): 1
- normalized growth (S. cerevisiae deletion strains, locus YPL256C, strain CLN2, active compounds read low): 1.02
- normalized growth (S. cerevisiae deletion strains, locus YPR119W, strain clb2, active compounds read low): 1.01
- normalized growth (S. cerevisiae deletion strains, locus YPR141C, strain kar3, active compounds read low): 1.02
- normalized growth (S. cerevisiae deletion strains, locus YPR163C, strain tif3, active compounds read low): 0.987
- normalized growth (S. cerevisiae deletion strains, locus YPR167C, strain met16, active compounds read low): 1.01
- normalized growth (S. cerevisiae deletion strains, strain wtn01, active compounds read low): 1
- normalized growth (S. cerevisiae strains, strain wild type, active compounds read low): 0.981
